The record followed here is PubChem BioAssay (NCATS).

Inconclusive results are not listed. The source made the active and inactive calls. Unless noted, calls follow the shape of the dose curve; as a rule, active = well fitted curve in the direction sought with a large enough effect; inconclusive = small, poorly fitted or top-dose-only effect, or another doubt; inactive = no such curve, though single readings can be large; an effect the other way counts as inactive or inconclusive.

Test [1] has as its target Estrogen receptor (Homo sapiens) (UniProt P03372). The test can be described thus: qHTS assay for small molecule antagonists of estrogen receptor alpha signaling (AID 588513; active = well fitted curve in the direction sought with a large enough effect in the signal ratio, with a control signal flat, not every such curve was filed as active; the % refers to the signal ratio; also: % is scaled to controls: 0 for no effect and ±100 for the full control effect). Put shortly: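 Antagonist-mode qHTS in ER-alpha-UAS-bla HEK 293 cells: compound titration, 0.5nM estradiol for 18 h, CCF4 fluorescence, Hill-derived IC50.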
In general terms: Quantitative high-throughput screening tests each substance at several concentrations.

For test [2] the target is unchanged. Kind of test: qHTS assay for small molecule agonists of estrogen receptor alpha signaling (AID 588514; calls by dose curve;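 also: 0% = vehicle only and 100% = reference agonist; nearly all actives have a fitted effect of over 70% in size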). In outline:
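Reporter-gene assay. […] controls beta-lactamase in HEK 293 GripTite cells; after 18 hrs with compound, CCF4 substrate is added for 2 hrs and fluorescence is read.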

The target in test [3] is Glucocorticoid receptor (Homo sapiens) (UniProt P04150). Kind of test: qHTS assay for small molecule agonists of glucocorticoid receptor signaling (AID 588532; active = well fitted curve in the direction sought with a large enough effect in the signal ratio, with a control signal flat; the % refers to the signal ratio;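 also: 100% = dexamethasone at 0.1 µM and 0% = DMSO only wells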). The following applies: HeLa MMTV-bla, beta-lactamase ratio, agonist, 18 h; stronger effect = higher value; percent of dexamethasone control, DMSO zero. Put shortly: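 MMTV-bla HeLa, beta-lactamase reporter; medium with 1% charcoal/dextran-stripped FBS; cpds up to 92 uM, 18 h, 37 C; CCF4 readout 460/530 nm; Hill fit → EC50, efficacy vs 0.1 uM dexamethasone = 100%.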
Sequence of Glucocorticoid receptor (Homo sapiens) (P04150 whole entry, looked up): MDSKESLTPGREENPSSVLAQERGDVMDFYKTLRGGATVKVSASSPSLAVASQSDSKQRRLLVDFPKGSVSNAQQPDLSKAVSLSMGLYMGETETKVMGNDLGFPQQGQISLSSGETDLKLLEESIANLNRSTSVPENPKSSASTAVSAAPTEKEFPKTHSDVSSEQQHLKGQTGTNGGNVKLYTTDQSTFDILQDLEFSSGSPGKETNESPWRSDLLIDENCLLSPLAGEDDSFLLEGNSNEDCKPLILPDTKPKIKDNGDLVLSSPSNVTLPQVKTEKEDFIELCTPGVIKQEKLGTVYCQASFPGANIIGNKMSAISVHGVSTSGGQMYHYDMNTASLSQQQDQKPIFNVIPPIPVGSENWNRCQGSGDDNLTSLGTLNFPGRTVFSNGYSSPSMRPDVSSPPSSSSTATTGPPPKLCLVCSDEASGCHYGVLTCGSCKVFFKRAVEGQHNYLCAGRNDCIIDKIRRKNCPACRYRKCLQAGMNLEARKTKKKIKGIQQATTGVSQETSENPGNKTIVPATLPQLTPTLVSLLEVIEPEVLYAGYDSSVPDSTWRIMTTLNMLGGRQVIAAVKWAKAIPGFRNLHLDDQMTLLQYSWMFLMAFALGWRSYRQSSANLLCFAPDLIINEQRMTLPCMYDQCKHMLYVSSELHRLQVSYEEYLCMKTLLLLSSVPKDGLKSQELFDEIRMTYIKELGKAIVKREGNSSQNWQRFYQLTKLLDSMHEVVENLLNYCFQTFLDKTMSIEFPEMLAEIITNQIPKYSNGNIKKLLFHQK

Test [4] has the same target. Kind of test: qHTS assay for small molecule antagonists of glucocorticoid receptor signaling (AID 588533; active = well fitted inhibition curve with a large enough effect in the signal ratio, with a control signal flat, not every such curve was filed as active; the % refers to the signal ratio;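 also: cells stimulated with 2 nM dexamethasone as agonist; % is scaled to controls: 0 for no effect and ±100 for the full control effect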). In outline: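 Antagonist-mode qHTS: compound titrations added to GRE-bla HeLa cells, then dexamethasone 2 nM final; 18 h, 37 C. CCF4 FRET fluorescence normalized to dexamethasone and DMSO; IC50 from Hill fit.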
A short description of test [5]: qHTS assay for small molecule antagonists of peroxisome proliferator-activated receptor delta signaling (AID 588535; active = well fitted inhibition curve with a large enough effect in the signal ratio, with a control signal flat, not every such curve was filed as active; the % refers to the signal ratio;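 as to max response: cells co-treated with a PPAR-delta agonist as stimulator during compound exposure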). As to conditions: HEK293T PPARd-UAS-bla, beta-lactamase FRET ratio, 18 h; 460 nm channel. In outline:
(§1)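 GeneBLAzer PPAR-delta-UAS-bla HEK293T cells in medium with 2% charcoal/dextran FBS were preincubated 5 hrs at 37 C, then given compounds, incubated 18 hrs at 37 C, and read by CCF4 beta-lactamase fluorescence; IC50 from Hill fits.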

Test [6] concerns the target Peroxisome proliferator-activated receptor delta (Homo sapiens) (UniProt Q03181). Described as above. Put shortly: as §1
A short description of test [7]: qHTS assay for small molecule agonists of retinoid X receptor alpha signaling (AID 588544; calls by dose curve;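 as to activation: 0% = DMSO basal wells and 100% = reference agonist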). The following applies: HEK293T RXRa-UAS-bla, beta-lactamase reporter, 18 h; 530 nm emission.
In test [8] the target is Retinoic acid receptor RXR-alpha (Homo sapiens) (UniProt P19793). The test is described as above.
Sequence of Retinoic acid receptor RXR-alpha (Homo sapiens) (P19793 whole entry, looked up): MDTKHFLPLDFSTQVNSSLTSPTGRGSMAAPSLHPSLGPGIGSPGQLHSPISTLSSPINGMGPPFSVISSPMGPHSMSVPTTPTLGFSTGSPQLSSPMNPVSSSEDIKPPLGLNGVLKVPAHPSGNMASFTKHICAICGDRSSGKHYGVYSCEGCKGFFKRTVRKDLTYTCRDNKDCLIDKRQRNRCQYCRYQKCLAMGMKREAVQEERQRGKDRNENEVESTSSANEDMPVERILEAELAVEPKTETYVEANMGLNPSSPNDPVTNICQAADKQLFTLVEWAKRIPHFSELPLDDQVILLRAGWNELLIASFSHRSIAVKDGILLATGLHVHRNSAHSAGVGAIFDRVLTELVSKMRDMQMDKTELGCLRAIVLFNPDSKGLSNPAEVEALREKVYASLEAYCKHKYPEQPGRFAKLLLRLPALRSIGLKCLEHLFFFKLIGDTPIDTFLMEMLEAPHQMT
Test [9] deals with Thyroid hormone receptor beta (Homo sapiens) (UniProt P10828). Kind of test: qHTS assay for small molecule agonists of thyroid hormone receptor beta signaling (AID 588545; calls by dose curve). Put shortly:
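HEK 293 TR-UAS-bla; agonist mode; 18 hrs, 37 C; CCF4, ex 405/em 460 and 530 nm; norm. T3 10 nM = 100%, DMSO = 0%; Hill fit → EC50, efficacy.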

Test [10] is described as follows: qHTS assay for small molecule antagonists of retinoid X receptor alpha signaling (AID 588546; active = well fitted inhibition curve with a large enough effect in the signal ratio, with a control signal flat, not every such curve was filed as active; the % refers to the signal ratio;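 also: cells stimulated with 9-cis-retinoic acid as agonist; % is scaled to controls: 0 for no effect and ±100 for the full control effect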). As to conditions: HEK293T RXRa-UAS-bla, beta-lactamase ratio, antagonist mode; measured here: W530 green channel, cytotoxicity proxy. In outline:
(§2)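 Beta-lactamase reporter inhibition, read as CCF4 fluorescence ratio (ex 405, em 460/530 nm) after 2 h at RT. HEK293T UAS-bla cells, 2500/well, were stimulated with 9-cis-RA at 500 or 100 nM final alongside test compound for 18 h at 37 C.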

For test [11], the target named is Retinoic acid receptor RXR-alpha (Homo sapiens) (UniProt P19793). The test is described as above. The following applies: HEK293T RXRa-UAS-bla, beta-lactamase ratio, antagonist mode. In outline: as §2
Test [12] can be described thus: qHTS assay for small molecule activators of the nuclear factor-kappa B (NF-kB) signaling pathway (AID 651749; active = well fitted activation curve with a large enough effect in the signal ratio; the % refers to the signal ratio; also: series mostly up to about 77 µM; % of control where 0% means no effect). The following applies: NF-kB-bla ME-180 cells, beta-lactamase FRET ratio, 16 h; activation: stronger effect = higher value. In outline: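 ME-180 cells stably carrying a beta-lactamase reporter under an NF-kB response element were exposed to compound or DMSO vehicle for 16 hr at 37C, 5% CO2. Pathway activation was read by FRET, since reporter expression disrupts FRET.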

The nature of test [13]: qHTS assay for environmental chemicals that activate the Aryl hydrocarbon Receptor (AhR) signaling pathway (AID 651777). Also: % of control where 0% means no effect; nearly all actives have a fitted effect of over 15% in size. As to conditions: 1A2-DRE human hepatoma cells, luciferase, 24 h; activation: stronger effect = higher value. In outline: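 Luminescence (One-Glo, 30 min, room temperature) reports AhR-driven luciferase in stably transfected human hepatoma cells bearing DRE and CYP1A2 promoter. Cells (1,200/well) were treated with compound for 24 hr at 37 C in qHTS format.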

The target of test [14] is Peroxisome proliferator-activated receptor alpha (Homo sapiens) (UniProt Q07869). The test can be described thus: qHTS assay for small molecule agonists of the peroxisome proliferator-activated receptor alpha (PPARalpha) signaling pathway (AID 651778). Also: % of control where 0% means no effect. The following applies: PathHunter PPARalpha complementation, chemiluminescence, 6 h; max response: stronger effect = higher value. In outline:
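Cells plated at 2,000/well and held overnight at 37 C, 5% CO2, then compound added by pin tool for 6 hr; after PathHunter detection reagent and 60 min at room temperature, chemiluminescence from enzyme complementation was read.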

Test [15] can be described thus: qHTS assay for small molecule agonists of the antioxidant response element (ARE) signaling pathway measured by Nrf2-dependant transcriptional activity - cell viability counter screen (AID 720653; active = well fitted curve in the direction sought with a large enough effect in the repeat runs; an effect the other way counts as inactive or inconclusive; also: % is scaled to controls: 0 for no effect and ±100 for the full control effect). As to conditions: ARE-bla HepG2 viability, CellTiter-Glo ATP luminescence, 16 h; max response: stronger effect = lower value. In outline:
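ARE-bla HepG2 cells (2,000/well) rested 5 hrs at 37C/5% CO2, then exposed to compounds in DMSO for 16 hrs. Viability was read in the same wells as intracellular ATP by luminescence, 30 min at room temperature after reagent addition.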

The nature of test [16]: qHTS assay for cell viability of HEK293 cells (AID 743288). Also: % is scaled to controls: 0 for no effect and ±100 for the full control effect; nearly all actives have a fitted effect of over 50% in size. As to conditions: ATP luminescence (CellTiter-Glo), 18 h; max response: stronger effect = lower value. In outline: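 Luminescent ATP quantitation served as the viability read-out. Cells (parental HEK293, 2,000/well) received compounds after at least 5 h at 37 C and were exposed for 18 h before a 30 min room-temperature reagent step.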

Test [17] addresses Nuclear receptor subfamily 1 group I member 2 (Rattus norvegicus) (UniProt Q9R1A7). The test can be described thus: qHTS assay for small molecule activators of the rat pregnane X receptor (rPXR) signaling pathway (AID 651751; call rule not given here; also: 0% is about no effect). As to conditions: rPXR reporter cells, luciferase (One-Glo), 24 h.
The nature of test [18]: qHTS assay for small molecule agonists of the antioxidant response element (ARE) signaling pathway measured by Nrf2-dependant transcriptional activity (AID 720636; active = well fitted curve in the direction sought with a large enough effect in the repeat runs; an effect the other way counts as inactive or inconclusive; also: potency is read from the fitted curve at half-maximal effect; as to activation: % of control where 0% means no effect). Put shortly: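 Nrf2-dependent transcription read as ONE-Glo luciferase signal from ARE-luc HepG2 reporter cells after 16 hr compound treatment at 37 C, 5% CO2, in assay medium with 1% dialyzed FBS.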
The nature of test [19]: qHTS assay for cell viability of the p53RE-bla HCT-116 cell line (AID 743292). Also: % is scaled to controls: 0 for no effect and ±100 for the full control effect; nearly all actives have a fitted effect of over 55% in size. In outline:
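ATP-based luminescent viability (CellTiter-Glo, 30 min RT) after 16 h compound treatment at 37 C of p53RE-bla HCT-116 cells, seeded at 4,000 cells/well and rested 5 h before dosing.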

Test [20] is described as follows: qHTS assay for small molecule activators of the human pregnane X receptor (PXR) signaling pathway (AID 720659; call rule not given here; also: 0% is about no effect).

Sequence of Peroxisome proliferator-activated receptor alpha (Homo sapiens) (Q07869 whole entry, looked up): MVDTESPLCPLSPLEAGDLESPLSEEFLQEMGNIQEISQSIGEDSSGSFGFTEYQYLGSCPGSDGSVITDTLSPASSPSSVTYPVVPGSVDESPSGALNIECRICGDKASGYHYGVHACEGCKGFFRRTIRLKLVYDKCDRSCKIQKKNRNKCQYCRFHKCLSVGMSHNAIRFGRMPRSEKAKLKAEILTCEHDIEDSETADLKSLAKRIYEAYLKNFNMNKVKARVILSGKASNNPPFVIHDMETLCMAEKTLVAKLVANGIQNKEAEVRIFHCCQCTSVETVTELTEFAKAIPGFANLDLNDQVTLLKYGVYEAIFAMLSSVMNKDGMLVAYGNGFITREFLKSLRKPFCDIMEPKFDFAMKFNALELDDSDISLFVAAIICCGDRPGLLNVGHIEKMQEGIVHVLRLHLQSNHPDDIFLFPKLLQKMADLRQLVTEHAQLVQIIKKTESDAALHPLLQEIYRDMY
Sequence of Peroxisome proliferator-activated receptor delta (Homo sapiens) (Q03181 whole entry, looked up): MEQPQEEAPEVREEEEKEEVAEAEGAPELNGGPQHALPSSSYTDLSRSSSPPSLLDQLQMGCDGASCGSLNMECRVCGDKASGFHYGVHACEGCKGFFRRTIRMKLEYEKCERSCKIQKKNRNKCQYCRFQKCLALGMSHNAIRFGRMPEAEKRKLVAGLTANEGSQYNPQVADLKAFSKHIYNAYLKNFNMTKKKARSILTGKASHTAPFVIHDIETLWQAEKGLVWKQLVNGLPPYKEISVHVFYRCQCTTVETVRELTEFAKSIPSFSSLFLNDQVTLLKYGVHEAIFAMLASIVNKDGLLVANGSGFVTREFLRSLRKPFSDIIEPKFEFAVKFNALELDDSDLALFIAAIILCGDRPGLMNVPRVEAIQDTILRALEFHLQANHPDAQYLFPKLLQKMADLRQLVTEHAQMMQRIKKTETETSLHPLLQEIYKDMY
Sequence of Thyroid hormone receptor beta (Homo sapiens) (P10828 whole entry, looked up): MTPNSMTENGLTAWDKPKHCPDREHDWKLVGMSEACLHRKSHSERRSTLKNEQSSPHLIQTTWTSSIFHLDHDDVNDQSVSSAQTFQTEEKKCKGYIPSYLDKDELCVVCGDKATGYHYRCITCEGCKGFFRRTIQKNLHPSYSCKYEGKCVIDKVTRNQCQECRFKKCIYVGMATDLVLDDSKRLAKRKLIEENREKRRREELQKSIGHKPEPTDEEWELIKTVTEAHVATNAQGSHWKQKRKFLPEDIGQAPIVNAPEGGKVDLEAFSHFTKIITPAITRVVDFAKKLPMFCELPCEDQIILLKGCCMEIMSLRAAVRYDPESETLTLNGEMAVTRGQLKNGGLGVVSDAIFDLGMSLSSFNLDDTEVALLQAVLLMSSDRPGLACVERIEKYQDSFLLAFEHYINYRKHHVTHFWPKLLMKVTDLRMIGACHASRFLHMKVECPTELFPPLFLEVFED
Sequence of Nuclear receptor subfamily 1 group I member 2 (Rattus norvegicus) (Q9R1A7 whole entry, looked up): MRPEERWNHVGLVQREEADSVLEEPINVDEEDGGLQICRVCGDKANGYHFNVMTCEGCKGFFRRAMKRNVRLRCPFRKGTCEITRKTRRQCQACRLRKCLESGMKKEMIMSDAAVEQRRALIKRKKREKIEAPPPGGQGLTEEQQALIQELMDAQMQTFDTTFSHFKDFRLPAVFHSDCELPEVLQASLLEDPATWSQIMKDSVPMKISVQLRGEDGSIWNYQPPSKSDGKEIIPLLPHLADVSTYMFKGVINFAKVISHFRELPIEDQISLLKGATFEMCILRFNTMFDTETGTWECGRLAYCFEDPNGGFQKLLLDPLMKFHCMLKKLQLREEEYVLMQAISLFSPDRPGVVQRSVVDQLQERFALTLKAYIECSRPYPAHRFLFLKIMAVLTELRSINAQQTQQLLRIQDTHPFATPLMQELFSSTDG
Sequence of Estrogen receptor (Homo sapiens) (P03372 whole entry, looked up): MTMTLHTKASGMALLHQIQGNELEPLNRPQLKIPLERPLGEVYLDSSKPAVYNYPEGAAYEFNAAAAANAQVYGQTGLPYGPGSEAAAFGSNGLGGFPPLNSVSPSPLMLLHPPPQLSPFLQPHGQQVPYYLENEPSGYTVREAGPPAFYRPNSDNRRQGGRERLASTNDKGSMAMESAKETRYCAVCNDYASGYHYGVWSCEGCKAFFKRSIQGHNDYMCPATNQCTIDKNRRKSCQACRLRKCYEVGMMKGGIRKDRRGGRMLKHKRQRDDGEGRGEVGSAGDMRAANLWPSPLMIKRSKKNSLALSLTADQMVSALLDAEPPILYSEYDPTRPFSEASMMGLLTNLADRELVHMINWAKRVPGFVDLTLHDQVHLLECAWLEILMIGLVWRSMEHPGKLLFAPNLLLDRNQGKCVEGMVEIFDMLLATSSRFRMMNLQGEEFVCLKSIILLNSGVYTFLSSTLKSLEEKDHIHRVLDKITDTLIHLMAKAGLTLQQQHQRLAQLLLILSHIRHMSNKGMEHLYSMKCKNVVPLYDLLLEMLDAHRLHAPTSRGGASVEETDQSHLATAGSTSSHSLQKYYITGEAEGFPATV

On to `Cc1ccc(C(=O)c2ccccc2)cc1`, for which the Potency result in test [1], in [2], in test [4], in test [6], in [8] and in test [9] was “inactive” in each case. The results for the activation in [3], in [12] and in test [13] were 2.58% (inactive), 0.979% (inactive) and -0.234% (inactive), respectively. Moreover, the max response in test [5] was -13.1%; in test [7], 0.662%; in test [10], 9.26%; in [11] it was -15.9% (inactive); in test [14] it was -3.56% (inactive); in test [15], -0.957% (inactive). In addition, the max response in test [16] was -2.28% (inactive); in [17], 3.11% (inactive).
For `COC(=O)c1ccccc1S(=O)(=O)NC(=O)Nc1nc(OC(F)F)cc(OC(F)F)n1`, the Potency result in test [1], in test [2], in test [4], in test [6], in [8] and in test [9] was “inactive” in each case. In addition, the Potency result in test [18] and in [19] was “inactive” each time. Besides, the activation in test [3] is -5.76% (inactive); in test [12] it was -2.94% (inactive); in [13] it was -0.662% (inactive). Besides, the max response was -18.5% in test [5]; -18.6% in [7]; -7.16% in test [10]; -0.141% (inactive) in [14]; 4.57% (inactive) in test [15]; 1.81% (inactive) in test [17]. Besides, the molecule was classed as inactive in test [20].
For `COC(=O)c1cccc(C)c1S(=O)(=O)NC(=O)Nc1nc(OCC(F)(F)F)nc(N(C)C)n1`, the Potency entry in test [1], in test [2], in test [4], in test [6], in test [9] and in test [18] was “inactive” throughout. Further, the Potency result in test [19] was “inactive”. In addition, the activation was -2.8% (inactive) in [3], 0.0138% (inactive) in test [12] and 2.46% (inactive) in [13]. The max response in test [5] is 78.8%; in [10], -7.48%; in [11], -20.9% (inactive); in test [14], -1.42% (inactive); in test [15], -9.65% (inactive); in test [16], -5.64% (inactive). Also, in test [17], the max response was -6.52% (inactive). The outcome in [20] was inactive.
For the molecule `CCCC/C=C\CCCCCCCCO`, the Potency result in [1], in test [2], in [6], in test [8], in [9] and in [18] was “inactive” in each case. For the same molecule, the Potency entry in test [19] was “inactive”. Besides, the max response in [5] was 56.8%; in [7], -17%; in [10], -4.18%; in test [14] it was 2.88% (inactive); in test [15] it was -0.523% (inactive); in test [16], -8.96% (inactive). Besides, the max response in [17] is 12.2% (inactive). In addition, the activation was -0.809% (inactive) in test [12] and 0.183% (inactive) in [13]. Also, the molecule was classed as inactive in test [20].
For `CCc1cccc(C)c1N(C(=O)CS(=O)(=O)O)[C@@H](C)COC`, the Potency result in [1], in test [2], in test [4], in [6], in [8] and in test [9] was “inactive” throughout. Besides, the Potency result in [18] and in test [19] was “inactive” each time. Moreover, the activation in [3] is -18.8% (inactive); in [12] it was -2.32% (inactive); in test [13] it was -0.669% (inactive). In addition, the max response in test [5] is 24.1%; in test [7], -8.42%; in test [10] it was 9.75%; in test [11], -22.6% (inactive); in [14], -2.29% (inactive); in [15], -5.93% (inactive). For the same molecule, the figures for the max response in test [16] and in test [17] were -5.4% (inactive) and -5.94% (inactive), respectively. Also, the call in [20] was inactive.
`Cc1ccc(N=Nc2c(O)ccc3ccccc23)c(C)c1`: the Potency result in test [1], in test [2], in [6], in [9] and in test [19] was “inactive” throughout. The activation in [3] is -16.9% (inactive); in [12], 6% (inactive). Moreover, the max response in test [5] is 9.29%; in test [10], -15.2%; in test [11], -32% (inactive); in test [14], 0.784% (inactive); in [15], -17.4% (inactive); in test [17] it was 13.1% (inactive). The Potency in test [18] was 10.9 µM (active).
